Results published in PubChem BioAssay AID1835 (Johns Hopkins Ion Channel Center, 2009).
Hit rate of the full screen: of about 2,400 compounds, about 750 (31%) were called active. The list shows a part of the results. A number with no mark means an inactive call.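 How the source made its calls: active means median signal gain over dofetilide-blocked control wells reaching their mean plus 3 SD, so readout 1 at least 0; inactive means the rest.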

biological target: Voltage-gated inwardly rectifying potassium channel KCNH2 (Homo sapiens) (UniProt Q12809); test: modulators restoring hERG flux under dofetilide – cell-based, thallium flux, duplicate retest, dofetilide IC70, confirmation (AID 1835); details: hERG cell line, FluxOR thallium flux, dofetilide-blocked; at 10 µM; active compounds read high
Sequence (Q12809 whole entry, looked up): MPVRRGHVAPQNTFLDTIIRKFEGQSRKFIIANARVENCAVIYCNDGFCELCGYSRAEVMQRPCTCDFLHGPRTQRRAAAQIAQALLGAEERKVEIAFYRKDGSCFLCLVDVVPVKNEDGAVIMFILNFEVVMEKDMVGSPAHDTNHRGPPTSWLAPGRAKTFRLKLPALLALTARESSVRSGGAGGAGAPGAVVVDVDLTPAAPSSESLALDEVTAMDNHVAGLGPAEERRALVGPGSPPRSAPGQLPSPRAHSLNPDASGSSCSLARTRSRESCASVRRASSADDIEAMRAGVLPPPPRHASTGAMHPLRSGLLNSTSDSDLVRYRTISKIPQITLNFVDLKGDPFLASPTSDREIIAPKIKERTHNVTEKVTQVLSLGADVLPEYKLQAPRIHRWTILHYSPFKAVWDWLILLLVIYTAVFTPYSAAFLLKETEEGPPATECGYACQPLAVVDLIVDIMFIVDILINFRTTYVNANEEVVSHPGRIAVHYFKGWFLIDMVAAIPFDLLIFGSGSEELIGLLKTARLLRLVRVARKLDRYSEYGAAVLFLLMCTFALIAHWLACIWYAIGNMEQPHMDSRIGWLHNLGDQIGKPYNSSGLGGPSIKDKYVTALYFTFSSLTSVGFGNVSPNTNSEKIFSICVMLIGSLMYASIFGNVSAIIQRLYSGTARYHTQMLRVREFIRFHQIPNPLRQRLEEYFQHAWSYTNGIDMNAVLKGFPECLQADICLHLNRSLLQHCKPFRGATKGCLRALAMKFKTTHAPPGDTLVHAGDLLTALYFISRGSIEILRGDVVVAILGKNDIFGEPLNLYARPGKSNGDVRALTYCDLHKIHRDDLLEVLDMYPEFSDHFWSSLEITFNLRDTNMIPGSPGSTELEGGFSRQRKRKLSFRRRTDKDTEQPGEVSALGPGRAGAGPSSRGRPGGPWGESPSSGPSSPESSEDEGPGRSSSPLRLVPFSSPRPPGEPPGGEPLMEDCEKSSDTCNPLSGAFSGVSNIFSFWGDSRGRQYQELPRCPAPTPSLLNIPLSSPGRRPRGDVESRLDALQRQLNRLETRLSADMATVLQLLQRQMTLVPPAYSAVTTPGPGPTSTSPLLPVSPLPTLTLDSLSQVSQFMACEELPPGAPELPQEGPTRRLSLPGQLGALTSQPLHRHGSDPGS

Row | SMILES | activity increase over dofetilide control, less the hit threshold | activity increase over dofetilide control
1 | COc1ccc(-c2nc(CSCC(=O)N3CCC4(CC3)OCCO4)c(C)o2)cc1OC |  | -23%
2 | O=C1NC(=O)C(=Cc2ccc(-c3ccc(Cl)cc3)o2)C(=O)N1 |  | -1%
3 | COc1cccc(OC)c1C(=O)Nc1nc(N)n(-c2ccccc2)n1 | -22% | 
4 | CN1C(=O)/C(=C\c2ccc(Br)s2)C(=O)NC1=S |  | 26% (active)
5 | CCOC(=O)c1c(NS(=O)(=O)c2ccccc2)n(CCCOC)c2nc3ccccc3nc12 | 65% (active) | 
6 | Cc1ccc(S(=O)(=O)NC(Cc2cnc[nH]2)C(=O)O)cc1 (centres undefined) | -7% | 
7 | NC(=O)Cn1cc(C(=O)c2ccccc2F)c2ccccc21 |  | -9%
8 | O=C(O)c1c[nH]c2ccc(S(=O)(=O)N(CCCl)CCCl)cc12 | -11% | 
9 | CCCCn1c(O)c(C(CC)=Nc2ccc(OCC)cc2)c(=O)[nH]c1=O |  | -23%
10 | C=CCN1C(=O)/C(=C/c2ccc(Br)s2)C(=O)NC1=S |  | 8% (active)
11 | O=C1NC(=O)N(c2ccccc2)C(=O)/C1=C/c1ccc(Sc2ccccc2)o1 |  | -6%
12 | Oc1ccc(CC2(N3CCCC3)CCCCC2)cc1 | -14% | 
13 | COc1ccc2c(c1)/C(=C/c1cnc[nH]1)C(=O)N2 | -6% | 
14 | NCCc1ccc(S(N)(=O)=O)cc1 | -18% | 
15 | CCOC(=O)Cn1cc([N+](=O)[O-])nc1[N+](=O)[O-] | -18% | 
16 | C=CCn1c(O)c(/C=C2/C=c3ccccc3=N2)c(=O)[nH]c1=S |  | 96% (active)
17 | O=C(COc1ccc(Br)cc1)N1CCN(Cc2ccc3c(c2)OCO3)CC1 | -12% | 
18 | O=C1NC(=O)C(=Cc2ccc(-c3cc(Cl)ccc3[N+](=O)[O-])o2)C(=O)N1 |  | -20%
19 | O=c1[nH]c(=S)[nH]c(O)c1N=Nc1ccc(S(=O)(=O)N2CCc3ccccc32)cc1 |  | 25% (active)
20 | COc1ccc2c3c1OC1C(O)C=CC4C(C2)[N+](C)(C)CCC341 (centres undefined) |  | -2%
21 | N#CC1=C(N)Oc2c(c(=O)oc3ccccc23)C1c1cccnc1 (centres undefined) | 8% (active) | 
22 | O=c1[nH]c(=S)[nH]c(O)c1/C=C1/C=c2ccccc2=N1 |  | 14% (active)
23 | O=C1NC(=O)N(CCNc2ncc(C(F)(F)F)cc2Cl)C(=O)C1Cc1ccc(Cl)cc1 (centres undefined) |  | -11%
24 | CC(=NCc1ccco1)c1c(O)n(C)c(=O)n(C)c1=O |  | -12%
